# Records with an inconclusive call do not appear. Where a call stands in place of a potency, no number is given. Calls of active or inactive are those of the source. Calls follow the shape of the dose curve; as a rule, active = well fitted inhibition curve with a large enough effect; inconclusive = small, poorly fitted or top-dose-only effect; inactive = flat fitted curve, though single readings scatter.
# Target: Aldehyde dehydrogenase, mitochondrial (Homo sapiens) (UniProt P05091)
# Assay: qHTS for Inhibitors of the Aldehyde Dehydrogenase Family (ALDH2) Primary screen (AID 2061308); also: nearly all actives have a fitted effect of over 55% in size
# Conditions: ALDH2 enzyme inhibition qHTS, 1536-well; series mostly up to 56 µM
row,SMILES,Potency
1,Cc1ccc(OCCn2c(CCNC(=O)c3ccncc3)nc3ccccc32)cc1,inactive
2,O=C(Cc1ccccc1)Nc1sc2c(c1C(=O)Nc1ccc(Cl)cc1)CCOC2,inactive
3,Cc1cc(C)nc(NC(=S)N2CCN(c3ccccc3C#N)CC2)c1,inactive
4,Cc1nc(N2CCOCC2)c2nc(-c3ccccc3)n(CCN3CCCC3)c2n1,inactive
5,COc1cc(OC)cc(-c2ccc3c(-c4ccc(F)cc4)[nH]nc3n2)c1,inactive
6,CC[C@@H]1C[C@]1(NC(=O)[C@@H]1C[C@@H]2CN1C(=O)[C@H](C(C)(C)C)NC(=O)OCC(C)(C)CCCCc1cccc3c1CN(C3)C(=O)O2)C(=O)NS(=O)(=O)C1CC1,inactive
7,Fc1ccc(-c2nc(CCCCSc3nnc(-c4cccc5ccccc45)o3)no2)cc1,inactive
8,O=C(Nc1cc(F)cc(F)c1)Nc1nnc(-c2ccncc2)s1,inactive
9,O=C1c2ccccc2NC(c2ccccc2O)N1Cc1ccccc1 (stereo not given),inactive
10,O=c1c2ccc(F)cc2nc2sc(Nc3ccc4c(c3)CCC4)nn12,inactive
11,Cc1cc(C)n2ncc(C(=O)Nc3ccc(C#N)cc3)c2n1,inactive
12,CCCn1c(C)nc2c(Nc3ccccc3)nc(C)nc21,inactive
13,Cn1nnnc1Sc1ncnc2scc(-c3cccs3)c12,inactive
14,Cc1ccc(Cl)cc1NS(=O)(=O)c1cc2c(cc1Cl)CCC(=O)N2,inactive
15,COc1ccc(C(=O)NCC(=O)OC(C(=O)Nc2cc(C(F)(F)F)ccc2Cl)c2ccccc2)cc1OC (stereo not given),inactive
16,COc1ccc([S+](=O)([O-])Nc2ccc(-c3nc4ccccc4[nH]3)cc2)cc1OC,inactive
17,Cc1ccccc1C(=O)N1CCc2cc(-c3ccnc(NC(=O)Cc4ccccc4)n3)ccc21,inactive
18,COc1cc2nc(N3CCN(C)CC3)nc(NCCN(C)C)c2cc1OC,inactive
19,N#Cc1no[n+]([O-])c1-c1ccccc1,inactive
20,CCCn1c(-c2ccc(F)cc2)nc2c(NCCCN(CC)CC)nc(C)nc21,inactive

row,SMILES,Potency
1,Cc1ccccc1S(=O)(=O)Nc1cnccc1C(=O)Nc1nc(-c2ccccc2)cs1,inactive
2,NC(=O)C1CCN(c2nc(-c3ccc(OCc4ccccc4)cc3)cs2)CC1,inactive
3,CN(C)C(=O)C1CCN(c2nc(-c3ccc(Br)cc3)cs2)CC1,inactive
4,COc1ccc(CN(Cc2ccccc2)C(=O)c2ccccc2)cc1COc1ccc(NC(C)=O)cc1,inactive
5,CCOc1ccc(CCNC(=O)c2cnon2)cc1OCC,inactive
6,c1cc(NC2CCNCC2)nc(-c2cnc3ccccn23)c1,inactive
7,O=C(Nc1ccc(Cl)cc1)Nc1nnc(-c2ccncc2)s1,inactive
8,Cc1nnc(-c2cnn(C)c2N)o1,inactive
9,FC(F)(F)c1ccc(CNc2nc(-c3ccccc3C(F)(F)F)nc3ccccc23)cc1,inactive
10,O=C(Nc1ccc2c(c1)OCCO2)Nc1nnc(-c2ccncc2)s1,inactive
11,O=C(NCCc1nc2ccccc2[nH]1)C1CCCCC1,inactive
12,COc1ccc(C2Nc3ccccc3C(=O)N2Cc2ccco2)cc1COc1c(C)cc(NC(C)=O)cc1C (stereo not given),inactive
13,COc1ccc(Nc2nc(C#N)nc(NC3CCCC3)n2)cc1,inactive
14,N#Cc1ncc(C(=O)OCC(=O)NC2C3CC4CC(C3)CC2C4)cn1 (stereo not given),inactive
15,Cc1noc(C)c1-c1ccc2ncnc(NCc3cccc(-c4ccccc4)c3)c2c1,inactive
16,CCOc1ccccc1-c1nnc2n1N=C(c1ccc(OC)c(OC)c1)CS2,inactive
17,NC[C@@H](O)c1ccc(O)c(O)c1,inactive
18,Cc1cccc(CNc2ccnc(-c3ccccc3C)n2)c1,inactive
19,CNc1oc(-c2cccc3cnccc23)nc1C#N,inactive
20,COc1ccc(C2c3c(nc(C)[nH]c3=O)Oc3ccc4ccccc4c32)cc1OC (stereo not given),inactive

# Reference: PubChem BioAssay (NCATS)
